TbPYK inhibitor: inhibitors of Trypanosoma brucei pyruvate kinase | Q57TT1 | hit rate 0.12% among 410,000 | TbPYK enzyme, Kinase-Glo Plus ATP luminescence, 45 min | Potency, µM (titrated, usually from 76.8 µM), for the others: top-dose activity, negative = inhibition, actives largely listed as inhibitors; also: nearly all actives have a fitted effect of over 50% in size
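Screened from lowest to highest concentration, compounds were pinned into TbPYK/substrate mixtures, and ADP (130 uM final) was added. Plates sat at room temperature for 45 min prior to Kinase-Glo Plus detection by luminescence.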
LmPK inhibitor: inhibitors of Leishmania mexicana pyruvate kinase. Q27686. purified LmPK, Kinase-Glo ATP luminescence, 1 h. Potency, µM (doses to about 57.5 µM), without a hit: at the top dose activity change, negative = inhibition, most hits filed as inhibitors. hit rate 0.37% among 290,000. AID 1721
Target sequence (Q27686 whole entry, looked up): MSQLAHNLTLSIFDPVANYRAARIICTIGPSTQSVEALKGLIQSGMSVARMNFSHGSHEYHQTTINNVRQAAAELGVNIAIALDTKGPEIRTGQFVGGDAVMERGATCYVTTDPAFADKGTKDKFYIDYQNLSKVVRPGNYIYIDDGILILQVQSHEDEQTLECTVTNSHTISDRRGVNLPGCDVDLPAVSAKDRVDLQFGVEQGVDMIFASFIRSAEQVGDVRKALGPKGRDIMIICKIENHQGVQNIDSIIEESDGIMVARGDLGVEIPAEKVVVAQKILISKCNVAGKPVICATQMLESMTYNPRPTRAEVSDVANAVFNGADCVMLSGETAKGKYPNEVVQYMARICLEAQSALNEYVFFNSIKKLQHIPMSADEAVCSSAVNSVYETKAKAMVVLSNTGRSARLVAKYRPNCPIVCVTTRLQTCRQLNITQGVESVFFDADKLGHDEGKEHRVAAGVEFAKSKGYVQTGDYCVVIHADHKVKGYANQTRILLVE
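In 50 mM imidazole pH 7.2 with 7 mM MgCl2, LmPK (0.1 nM) turned over PEP (0.5 mM) and ADP (0.1 mM) for 1 h at room temperature. Luciferase read-out of ATP.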
Giardia FBPA inh: blocks Giardia fructose-bisphosphate aldolase activity; Potency, µM (titrated, usually from 59.6 µM), for inactives: at the highest dose activity, negative = inhibition, hits mostly inhibitors; A8B2U2; hit rate 0.71% among 290,000; purified Giardia FBPA; AID 2451; also: nearly all actives have a fitted effect of over 55% in size
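Giardia FBPA (40 nM reagent) was preincubated 10 min at RT with compound (up to 57.5 uM final), then substrate plus GAPDH/TPI/NAD/arsenate coupling system with diaphorase/resazurin was added; resorufin fluorescence (525/598 nm) was read after 20 min.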
RE007 growth inh: less growth of the S. pombe RE007 Vpr strain. AID 651644. S. pombe RE007 Vpr strain, BacTiter-Glo ATP luminescence, 24 h. hit rate 0.21% among 360,000. Potency, µM (doses to about 92.2 µM), without a hit: top-dose activity change, negative = less growth, usual class: inhibitors; active = well fitted falling curve with a large enough effect; inconclusive = small, poorly fitted or top-dose-only effect; inactive = no such curve, though single readings can be large or run the other way; also: nearly all actives have a fitted effect of over 50% in size
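Fission yeast RE007 carrying one integrated HIV-1 vpr copy, seeded at OD 0.01 in PMG+AL medium with 23 nL pinned compound. Grown 24 h at 30 degrees; viability read by BacTiter-Glo luminescence after 5 min.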
* marks the source's active call; other numbers are inactive results; ? = inconclusive; . = no result given; [ ] = dose if it differs, or a comment. Only some compounds are listed: those with a hit (about 0.95% of all), similar ones and a draw of the others. Unless noted, calls follow the shape of the dose curve; as a rule, active = well fitted curve in the direction sought with a large enough effect; inconclusive = small, poorly fitted or top-dose-only effect, or another doubt; inactive = no such curve, though single readings can be large; an effect the other way counts as inactive or inconclusive. % is scaled to controls: 0 for no effect and ±100 for the full control effect; potency is read from the fitted curve at half-maximal effect.

SMILES | TbPYK inhibitor | LmPK inhibitor | Giardia FBPA inh | RE007 growth inh
CCCSc1ccc2nc(-c3ccccc3)cn2c1 | ? | 6.3µM* | -11% | ?
CCN(CC)CCOc1ccc(Nc2ncc3cc(-c4c(Cl)cccc4Cl)c(=O)n(C)c3n2)cc1 | 4% | . | . | .
Cc1c(N=Nc2ccc(O)cc2)c(=O)n(-c2ccccc2)n1C | 2% | 1% | 0% | 10%
COc1ccc(-c2n[nH]c(=S)n2-c2ccccc2C)cc1OC | ? | ? | 4% | -22%
CCOC(=O)c1ccc(NC(=O)CC2OCCN(CC)C2=O)cc1 (stereo not given) | 0% | -2% | 2% | 4.5µM*
COc1ccc2[nH]c3c(=O)n(CCCCC(=O)N4CCC(C(N)=O)CC4)c(=S)[nH]c3c2c1 | 6.3µM* | 4µM* | -5% | -16%
O=C(Nc1ccccc1C(=O)N/N=C/c1ccco1)c1ccc(F)cc1 | -1% | 16µM* | -16% | 22µM*
Cc1cc2c(NC(=O)Nc3ccc(C(C)(C)C)cc3)cccc2nn1 | 1% | 2% | ? | 11%
O=C(Nc1ccccc1C(=O)N/N=C/c1ccco1)c1ccccc1 | -9% | ? | -7% | ?
Cc1occc1C(=O)N/N=C/c1ccc(-c2ccccc2)cc1 | ? | -14% | -11% | ?
CCOC(=O)c1ccc(N2C(=O)C=CC2=O)cc1 | 32µM* | -12% | ? | 5.6µM*
CC(C)c1ccc2oc(-c3ccc(N)cc3)nc2c1 | -3% | -14% | -5% | 40µM*
COc1ccc(OC)c(-n2c(-c3cccc(C)c3)n[nH]c2=S)c1 | 2.5µM* | ? | -14% | 17%
O=c1cc[nH]c(=S)[nH]1 | 2% | . | 16µM* | .
Cc1ccc(-c2cc(-c3ccc(Cl)cc3)c(C#N)c(N)n2)o1 | ? | -16% | ? | -20%
Cc1ccc(-n2nnc(-c3nccs3)n2)cc1 | ? | 14µM* | 2% | ?
Nc1ccc(-n2cc(-c3ccccc3)[nH]c2=S)cc1 | 2.5µM* | ? | 22% | 11%
NCC(O)c1cc(O)c(O)cc1F (stereo not given) | -5% | . | 5.6µM* | 0%[18.4 µM]
Cc1ccc(C)c(-n2nnc(-c3nc(-c4ccc(Cl)cc4)no3)c2N)c1 | 3% | . | . | .
Cc1ccccc1-n1c(-c2ccc3ccccc3n2)n[nH]c1=S | ? | 18µM* | -25% | -6%
Oc1ccc(NCc2cccc(OCc3ccc(F)cc3)c2)cc1 | ? | -2% | 18µM* | -25%
CCCCn1c(Cc2ccccc2)n[nH]c1=S | 11µM* | ? | 21% | 2%
C[C@@H]1C(=O)N(S(=O)(=O)c2ccccc2[N+](=O)[O-])[C@H]1c1ccc(-c2ccccc2)cc1 | . | . | 27% | .
O=C(NCCc1csc(-c2ccc(F)cc2)n1)C(=O)Nc1ccc(Cl)cc1 | -3% | . | . | .
O=S(=O)(O)OCC1OC(OC2(COS(=O)(=O)O)OC(COS(=O)(=O)O)C(OS(=O)(=O)O)C2OS(=O)(=O)O)C(OS(=O)(=O)O)C(OS(=O)(=O)O)C1OS(=O)(=O)O (stereo not given) | 0% | . | . | .
SMILES | TbPYK inhibitor | LmPK inhibitor | Giardia FBPA inh | RE007 growth inh
CCCCN1C(C(=O)c2ccccc2)=C(OC(C)=O)c2ccccc2S1(=O)=O | -14% | . | . | .
CSc1nnc2[nH]c(=O)cc(C)n12 | -4% | . | . | .
N#CCCN(Cc1cccnc1)C(=S)NC(=O)c1ccccc1 | ? | . | . | 9%
O=C(CS(=O)(=O)c1cccc2nsnc12)N1CCN(c2ccccc2F)CC1 | -9% | . | . | .
O=C(CCN1CCCC1Cc1ccccc1)c1ccc2c(c1)OCCO2 (stereo not given) | -6% | 6% | -5% | 25µM*
S=c1[nH]nc(Cc2cccs2)n1-c1cccc2ccccc12 | ? | 7.9µM* | 13% | .
CC(C)Cn1c(Cc2ccccc2)n[nH]c1=S | ? | 11µM* | -1% | 3%
O=C(Nc1sc2c(c1C(=O)O)CCC2)c1ccccc1 | -13% | -22% | -26% | -27%
CCc1ccc(CN(Cc2ccco2)C(=O)COc2ccccc2Cl)cc1 | 2% | . | . | .
O=C(NCCc1ccccc1)c1cnn(-c2ccc(F)cc2)c1-n1cccc1 | -1% | . | . | .
c1csc(-c2nc3c4ccccc4c4ccccc4c3[nH]2)c1 | 5% | -1% | -16% | -17%
Cc1ccc(NC(=S)Nc2ccc3nc(-c4ccccn4)c(-c4ccccn4)nc3c2)cc1C | 1% | 2% | 1.3µM* | -4%
Cc1cc(C)c(NC(=O)Cn2nc(-c3ccncc3)ccc2=O)c(C)c1 | -6% | . | . | .
Cc1ccc(CCNC(=O)C2CCCN(C(=O)c3cc4sccc4n3C)C2)cc1 (stereo not given) | 8.9µM* | 1% | -1% | 6%
CCOc1ccccc1NC(=O)N1CCc2cc(S(=O)(=O)N3CCC(C)CC3)ccc21 | -3% | . | . | .

Compound activity from PubChem.
